From PubChem BioAssay AID2081 (NMMLSC, 2009)
Active and inactive are the calls of the source. How the calls were made is not given here.

Molecular target: Bcl-2-like protein 2 (Homo sapiens) (UniProt Q92843)
Assay: inhibitors of Bim binding to Bcl-W, confirmation, biochemical, multiplexed, bead-based flow cytometry, HTS hits (AID 2081)
Conditions: Bim-Bcl-W binding displacement; series mostly up to 100 µM; inhibition of binding: at the top concentration

Bcl-2-like protein 2 (Homo sapiens), sequence (Q92843 whole entry, looked up): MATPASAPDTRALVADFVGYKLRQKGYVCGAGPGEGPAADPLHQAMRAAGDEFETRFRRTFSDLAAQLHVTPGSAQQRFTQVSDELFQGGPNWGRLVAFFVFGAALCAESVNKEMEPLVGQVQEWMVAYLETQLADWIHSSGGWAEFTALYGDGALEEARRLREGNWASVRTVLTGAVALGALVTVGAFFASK

| Compound | inhibition of binding |
| --- | --- |
| O=C1c2ccccc2C(=O)N1CN(C(=O)COc1ccc(Cl)cc1Cl)c1cccc(F)c1 | -1.52 (inactive) |
| CCN1C(=O)/C(=C\C=C2/C=CC=CN2CC)SC1=S | 5.54 (inactive) |
| Cc1ccc(C=NNC(=O)CSc2nnc(-c3ccc(Cl)cc3)n2-c2ccccc2)o1 | 8.75 (inactive) |
| O=[N+]([O-])c1c(NCCCO)cc(Sc2nc3ccccc3s2)c2nonc12 | 6.04 (inactive) |
| CC(=O)Nc1ccc(-n2cc(-c3ccccc3)[nH]c2=S)cc1 | -1.83 (inactive) |
| Cc1ccc(-c2cc(-c3ccc(F)cc3)c(C#N)c(N)n2)o1 | 7.5 (inactive) |
| O=C(Nc1nnc(COc2ccc(Cl)cc2)s1)c1ccco1 | -0.607 (inactive) |
| CCN(CC)c1ccc(NC(=O)COc2ccccc2C)cc1S(=O)(=O)Nc1ccccc1OC | -2.83 (inactive) |
| Cc1ccc(-c2nc3c(c(=O)[nH]c(=O)n3Cc3ccccc3)n2C)o1 | 28.9 (inactive) |
| CCN(CC)C(=O)COC(=O)c1cc(-c2ccco2)nc2ccccc12 | 8.46 (inactive) |
| Cc1ccc(-c2cc(-c3ccc(C)o3)nc(N)c2C#N)cc1 | 7.17 (inactive) |
| CN(CCO)c1cc(Sc2nc3ccccc3s2)c2nonc2c1[N+](=O)[O-] | 4.07 (inactive) |
| CCN(CC)c1ccc(NC(=O)c2ccccc2Br)cc1S(=O)(=O)Nc1ccccc1OC | -5.26 (inactive) |
| CNC(CC(=O)c1ccc([N+](=O)[O-])cc1)C(Cl)(Cl)Cl (stereo unspecified) | 8.23 (inactive) |
| Cc1cc(-c2cc(-c3ccc(Cl)cc3)nc(N)c2C#N)co1 | 9.15 (inactive) |
| O=C1/C(=C\c2ccco2)NC(=S)N1c1ccccc1 | 12.3 (inactive) |
| COc1ccc(N2C(=O)C(Cl)=C(Oc3cccc(OC)c3)C2=O)cc1 | -0.374 (inactive) |
| O=C1C(Cl)=C(N2CCN(c3ccccc3[N+](=O)[O-])CC2)C(=O)c2ccccc21 | 34.6 (inactive) |
| O=c1c2c(n3nnnc3n1Cc1ccccc1)-c1ccccc1CC21CCCC1 | 6.66 (inactive) |
| COc1ccc(N2C(=O)C(Cl)=C(NC3C(=O)N(c4ccccc4)N(C)C3C)C2=O)cc1 (stereo unspecified) | 3.21 (inactive) |
| COc1ccccc1-n1c(-c2ccccc2)c[nH]c1=S | 6.68 (inactive) |
| Cc1ccc(-c2cc(C(=O)Nc3nccs3)c3ccccc3n2)o1 | 7.16 (inactive) |
| S=c1[nH]cc(-c2ccccc2)n1-c1ccccc1 | -0.382 (inactive) |
| CCN(CC)c1ccc(NC(=O)c2ccccc2F)cc1S(=O)(=O)Nc1ccccc1OC | -6.03 (inactive) |
| COc1cc(CNc2ccc3[nH]c(=O)[nH]c3c2)cc(Br)c1OCC(=O)NC(C)(C)C | 12.4 (inactive) |
| C=CS(=O)(=O)c1sc(Cl)c(N2CCOCC2)c1[N+](=O)[O-] | 19.6 (inactive) |
